In all, about 2,400 compounds went through this assay and about 580 (24%) were called active. The list is a sample of the results. Values without a mark were called inactive.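 Rule for the calls: active = activity change at or above the mean plus 3 SD of buffer wells without dofetilide, per plate; inactive = the rest.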
Each molecule was assayed against Potassium voltage-gated channel subfamily KQT member 2 (Rattus norvegicus) (UniProt O88943) (assay: KCNQ2 potentiation in CHO cells – cell-based, FluxOR thallium flux, counter-screen for hERG block protector project, confirmation (AID 1942;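 note: normalized value minus buffer-control mean plus three SD of buffer wells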)). Conditions: FluxOR thallium flux fluorescence, at 10 µM, stronger effect = higher value.
Chain of Potassium voltage-gated channel subfamily KQT member 2 (Rattus norvegicus) (O88943 whole entry, looked up): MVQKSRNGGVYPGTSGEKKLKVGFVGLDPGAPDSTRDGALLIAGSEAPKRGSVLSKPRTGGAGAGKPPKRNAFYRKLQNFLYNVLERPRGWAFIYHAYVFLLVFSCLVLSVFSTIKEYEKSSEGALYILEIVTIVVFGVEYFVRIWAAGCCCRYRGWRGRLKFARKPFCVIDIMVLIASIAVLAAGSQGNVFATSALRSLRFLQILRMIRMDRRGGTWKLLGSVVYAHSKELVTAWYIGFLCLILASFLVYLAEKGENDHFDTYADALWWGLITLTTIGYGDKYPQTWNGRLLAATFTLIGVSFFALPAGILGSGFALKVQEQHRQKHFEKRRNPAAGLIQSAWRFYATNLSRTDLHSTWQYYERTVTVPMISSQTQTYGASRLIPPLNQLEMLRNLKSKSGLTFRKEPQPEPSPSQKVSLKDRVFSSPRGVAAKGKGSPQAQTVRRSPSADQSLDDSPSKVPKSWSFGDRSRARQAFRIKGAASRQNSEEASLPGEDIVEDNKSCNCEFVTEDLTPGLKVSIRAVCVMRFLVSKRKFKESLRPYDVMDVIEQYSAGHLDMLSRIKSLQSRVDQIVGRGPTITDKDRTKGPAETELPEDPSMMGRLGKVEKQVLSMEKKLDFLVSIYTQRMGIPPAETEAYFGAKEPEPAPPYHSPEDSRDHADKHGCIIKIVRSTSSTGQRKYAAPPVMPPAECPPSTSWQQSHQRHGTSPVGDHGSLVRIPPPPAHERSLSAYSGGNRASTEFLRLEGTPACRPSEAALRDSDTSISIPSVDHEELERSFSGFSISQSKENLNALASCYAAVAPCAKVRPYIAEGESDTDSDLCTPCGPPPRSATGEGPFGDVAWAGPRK

In order of falling activity change, less the hit threshold:
1. Cc1ccc(CS(=O)(=O)c2ncc(Cl)c(C(=O)Nc3nnc(C)s3)n2)cc1  -0.8%
2. COC(=O)c1cc(-c2ccc(C)cc2)n[nH]1  -3.5%
3. Cc1oc2ccc(OCc3ccc(Cl)cc3)cc2c1C(=O)O  -3.6%
4. CC1(C)Cc2c(sc(NC(=O)C(=O)N3CCCC3)c2C#N)CO1  -3.6%
5. O=C1CC(c2ccco2)CC2=C1C1c3ccccc3C(=O)N1c1ccccc1N2 (stereo unspecified)  -4.8%
6. O=C(NCCc1ccc(F)cc1)c1coc(=O)c(Br)c1  -6%
7. O=C(COC(=O)c1ccc(Br)o1)NC1CCCCC1  -6%
8. Cc1cc(=O)oc(C)c1C(=O)NCCC(C)C  -6.2%
9. Cc1ccc(Cn2c(=S)[nH]c3ccccc3c2=O)cc1  -6.4%
10. COc1ccc(CCn2c(S)nc3ccccc3c2=O)cc1  -6.5%
11. Cc1ccc(-c2n[nH]c(=S)nc2-c2ccc(C)cc2)cc1  -7.1%
12. O=[N+]([O-])c1cccc(NC(=S)Nc2nc(-c3ccccc3Cl)cs2)c1  -7.3%
13. CCn1c(O)c(N=NC(=O)CNC(=O)c2ccccc2F)c2ccccc21  -8.6%
14. CC(=O)NC1C(Oc2ccccc2C)OC(CO)C(O)C1O (stereo unspecified)  -8.8%
15. CCn1c(O)c(N=NC(=S)NCC2CCCO2)c2ccccc21 (stereo unspecified)  -9.1%
16. COc1ccc(/C=C2/S/C(=N/N=C3\CC4CCC3(C)C4(C)C)NC2=O)cc1 (stereo unspecified)  -9.1%
17. O=C1CC(N2CCN(c3ccccc3Cl)CC2)C(=O)N1c1ccc(F)cc1 (stereo unspecified)  -9.2%
18. CCN1CCCC(CO)(Cc2ccccc2)C1 (stereo unspecified)  -9.6%
19. Cc1noc(C)c1-c1nnc(-c2ccc(C(F)(F)F)cc2)o1  -9.9%
20. O=C(O)/C=C/C(=O)Nc1ccc(OC(F)(F)F)cc1  -10.2%
21. Cc1cccc(/C=C2/S/C(=N/N=C3\CC4CCC3(C)C4(C)C)NC2=O)c1 (stereo unspecified)  -10.5%
22. Cc1c(C(=O)NN2CCN(C)CC2)cccc1[N+](=O)[O-]  -11.1%
23. COc1cccc(N2CCN(CC(=O)NC(=O)NCc3ccco3)CC2)c1  -11.4%
24. COc1ccc(-c2c(C#N)c(SCC(=O)c3cc4ccccc4oc3=O)nc(C)c2C(=O)Nc2ccccc2)cc1  -11.8%
25. CCc1cccc(C)c1NC(=O)Cc1ccsc1  -12.4%
26. COc1cccc(N2CC(C(=O)Nc3nnc(SCC(=O)NCC4CCCO4)s3)CC2=O)c1 (stereo unspecified)  -12.6%
27. Cc1cc(S(=O)(=O)N2CCOCC2)ccc1OCC(=O)NCc1ccco1  -12.9%
28. COc1cc(OC)cc(-c2nc3ccccc3c(=O)n2OC(=O)c2ccc(Br)cc2)c1  -12.9%
29. C=CCn1c(SCC(=O)NCC2CCCO2)nnc1-c1ccccc1 (stereo unspecified)  -13%
30. O=C1c2nc3cc(-c4ccco4)[nH]n3c(=O)c2CN1Cc1ccccc1  -13.6%
31. CCC(Cc1ccccc1)n1c(=S)[nH]c2ccccc2c1=O (stereo unspecified)  -14%
32. O=C(COc1ccccc1)Nc1ccc(S(=O)(=O)Nc2ccccn2)cc1  -14.4%
33. Cc1nnc(SCc2cc(=O)oc3cc(O)ccc23)n1Cc1ccccc1  -14.7%
34. O=Cc1cc(-c2ccccc2)[nH]c1-c1ccccc1  -15.3%
35. O=C(CN1C(=O)c2ccccc2S1(=O)=O)NCCSCc1ccccc1Cl  -15.3%
36. Cc1nc(Oc2ccc(Cl)cc2)c2oc3ccccc3c2n1  -15.6%
37. Cc1ccc(NC(=O)c2ccc(CNS(=O)(=O)c3cccc(C(F)(F)F)c3)cc2)cc1  -15.6%
38. Cc1cc(OCc2ccc(C(=O)Nc3ccc(C(=O)O)cc3)o2)ccc1Cl  -15.9%
39. Cc1cccc(-n2cc(-c3ccccc3)[nH]c2=S)c1  -16.2%
40. Cc1cc2c(cc(C(=O)OC(C(=O)NCc3ccco3)C(C)C)n2C)o1 (stereo unspecified)  -16.3%
41. CCCC(=O)NC(=S)Nc1nc(-c2ccc(OC)cc2)cs1  -16.3%
42. CCCn1c(SCC(=O)Nc2nc(-c3ccc(OC)cc3)cs2)nc2c1c(=O)n(C)c(=O)n2C  -16.4%
43. Cc1ccc(C2=NN(C(=O)CCCC(=O)O)C(c3ccc4c(c3)OCO4)C2)cc1 (stereo unspecified)  -16.6%
44. CCCCOc1ccc(CC(=O)NCC(=O)O)cc1  -16.8%
45. CCOc1ccc(N)c(SSc2cc(OCC)ccc2N)c1  -17%
46. O=C(COC(=O)c1cnccn1)c1ccc(Cl)cc1  -17%
47. COc1ccc(-c2c(C)c3ccc(OCC(C)=O)cc3oc2=O)cc1  -17.3%
48. O=C1NC2(CCCCCC2)C(=O)N1Cc1ccccc1  -17.6%
49. COc1ccc(C(=O)NCC(=O)OCn2nnc3ccccc3c2=O)cc1OC  -17.7%
50. CCCOc1ccc(C(=O)N(CC(C)C)c2c(N)n(Cc3ccccc3)c(=O)[nH]c2=O)cc1  -17.9%
51. CC(C)Cc1nnc(NC(=O)Cc2ccccc2[N+](=O)[O-])s1  -18.1%
52. Cc1ccc(CNC(=O)CCc2ccc(S(=O)(=O)NCC(C)C)cc2)cc1  -18.2%
53. Cc1cc(NC(=O)CSc2ccc(-c3ccc(F)cc3)nn2)no1  -18.3%
54. COc1ccc(-c2nc(=S)c3c([nH]2)Oc2ccc(C)cc2C3)cc1O  -18.3%
55. O=C(CN1CCN(c2ccccc2O)CC1)NC(=O)NCc1ccco1  -18.7%
56. CC1=NN(c2ccccc2)C(=O)/C1=C/c1ccc(-c2ccc(C)c(C(=O)O)c2)o1  -18.9%
57. COc1ccc(S(=O)(=O)n2nc(C)c(S(=O)(=O)N3CCOCC3)c2C)cc1OC  -19%
58. O=C(Nc1ccc2[nH]c(=S)sc2c1)Nc1ccccc1F  -19%
59. O=C(Nc1ccccc1)O/N=C/c1ccncc1  -19.6%
60. Fc1ccc(N2CCN(c3ccc4c(C(F)(F)F)cc(C(F)(F)F)nc4n3)CC2)cc1  -19.8%
61. O=C(NC1CCCC1)c1ccc(Br)o1  -20.5%
62. CCC(C)(C(=O)NC1CCCC1)N(Cc1ccco1)C(=O)c1ccccn1 (stereo unspecified)  -21.1%
63. CCOc1ccc(CC(C(N)=O)C(N)=O)cc1  -21.3%
64. O=C(CS(=O)(=O)Cc1ccccc1)Nc1ccc(Cl)cn1  -21.6%
65. CCN1C(=O)c2cccc3c(S(=O)(=O)NCC4CCCO4)ccc1c23 (stereo unspecified)  -21.6%
66. Cc1onc(C(=O)N2CCC(C(N)=O)CC2)c1-c1ccccc1Cl  -22.2%
67. Cc1cc(N2C(=O)C(O)=C(C(=O)c3cccs3)C2c2ccccc2)no1 (stereo unspecified)  -22.8%
68. CSc1ccc(/C=N/NC(=O)c2cccs2)cc1  -22.9%
69. CCOC(=O)c1cnn(-c2nc(SC)nc3sc4c(c23)CCCC4)c1N  -23.6%
70. Cc1ccc(S(=O)(=O)Nc2ccc(O)c3ccccc23)c(C)c1  -27%
71. CCOc1ccc(N(CC)C(=O)COc2cc(=O)n(C)c3ccccc23)cc1  -27%
72. O=C(NCc1cccs1)C1CCC(CNS(=O)(=O)c2cccs2)CC1 (stereo unspecified)  -28.1%
73. O=C(CN1C(=O)c2cccc3cccc1c23)Nc1cccnc1  -28.6%
74. CCC(=O)N1CCN(c2nc(CC)nc3sc4c(c23)CCCC4)CC1  -43.7%

With `CCCn1c(O)c(N=NC(=O)c2ccco2)c2ccccc21` the activity change, less the hit threshold was 86.7% (active).
`CCn1c(SCC(N)=O)nc2sc3c(c2c1=O)CCCC3` was tested, and the activity change, less the hit threshold was 31.2% (active).
For `CCn1c(SC(C)C(=O)O)nc2sc3c(c2c1=O)CCC3` (stereo unspecified), the activity change, less the hit threshold was 25.4% (active).
`CCCn1c(SCC(=O)N2CCN(C(C)=O)CC2)nc2sc3c(c2c1=O)CCC3` was tested, and the activity change, less the hit threshold was 29.6% (active).
With `Cc1ccc(OCc2ccoc2C(=O)O)cc1C` the activity change, less the hit threshold was 23.9% (active).
For `Cc1sc2nc(C(C)C)nc(SCC(=O)NCc3ccco3)c2c1C`, the activity change, less the hit threshold was 10.5% (active).
With `CCn1c(SCC(=O)NC(=O)NCc2ccco2)nc2sc(C)c(C)c2c1=O` the activity change, less the hit threshold was 19.7% (active).
With `Cc1cc(SC#N)cc(C)c1NC(=O)CCl` the activity change, less the hit threshold was 19.1% (active).
`S=c1[nH]c(-c2ccccc2)cs1` was tested, and the activity change, less the hit threshold was 61.9% (active).
For `Cc1ccc(-c2csc(=S)[nH]2)cc1`, the activity change, less the hit threshold was 83.7% (active).
With `S=c1[nH]c(-c2ccc(Cl)cc2)cs1` the activity change, less the hit threshold was 119% (active).
In the case of `O=c1[nH]c(C(Cl)(Cl)Cl)nc2ccc3ccccc3c12`, the activity change, less the hit threshold was 15.1% (active).
With `CC12CCC(C/C1=N\N=C1\NC(=O)/C(=C\c3ccc(Cl)cc3)S1)C2(C)C` (stereo unspecified) the activity change, less the hit threshold was 4.4% (active).
In the case of `CCC(=O)N(CC)c1nc(-c2ccc(OC)cc2)cs1`, the activity change, less the hit threshold was 30.9% (active).
`CCOc1ccc(-c2c(=O)n(O)c3ccccc3[n+]2[O-])cc1` was tested, and the activity change, less the hit threshold was 52% (active).
For `CCCOc1ccc(-c2c(=O)n(O)c3ccccc3[n+]2[O-])cc1`, the activity change, less the hit threshold was 71.1% (active).
With `CCCOc1ccc(OC(=O)c2ccc(Br)o2)cc1` the activity change, less the hit threshold was 6.3% (active).
In the case of `Cc1ccc(OC(=O)c2ccc(Br)o2)cc1`, the activity change, less the hit threshold was 46.8% (active).
`Cc1nc(SCC(=O)NCC2CCCO2)c2c3c(sc2n1)CCCC3` (stereo unspecified) was tested, and the activity change, less the hit threshold was 11.1% (active).
In the case of `CC(Oc1ccc(Br)cc1)c1nc2c3ccccc3nc(=S)n2[nH]1` (stereo unspecified), the activity change, less the hit threshold was 14.3% (active).
With `Cc1ccc(-c2nc(N)s[n+]2-c2ccccc2)cc1` the activity change, less the hit threshold was 11.3% (active).
In the case of `CC(C)COn1c(=S)[nH]c2ccccc2c1=O`, the activity change, less the hit threshold was 11.1% (active).
With `CCC(C)n1c(=S)[nH]c2ccccc2c1=O` (stereo unspecified) the activity change, less the hit threshold was 25% (active).
With `CCCCn1c(=S)[nH]c2ccccc2c1=O` the activity change, less the hit threshold was 3.1% (active).
`O=c1c2ccccc2[nH]c(=S)n1CCc1ccccc1` was tested, and the activity change, less the hit threshold was 10.3% (active).
With `S=c1[nH]c2ccc(Cl)cc2s1` the activity change, less the hit threshold was 101% (active).
`S=c1[nH]c2cc(Cl)ccc2s1` was tested, and the activity change, less the hit threshold was 106% (active).

Source: PubChem BioAssay AID1942 (Johns Hopkins Ion Channel Center, 2009)
